Compound activity: PubChem, National Center for Advancing Translational Sciences (NCATS)
Compounds with a hit are over-represented: about 10% of the library has one in this group of screens.
FLuc inh – Photinus pyralis luciferase inhibition; P08659; Potency, µM (doses to about 115 µM), most hits filed as inhibitors; purified P. pyralis luciferase, luminescence, biochemical; actives 2.5% (n = 76,000); also: nearly all actives have a fitted effect of over 65% in size
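Luminescence read by CCD imaging after purified firefly luciferase (10nM final) was added to substrate buffer holding 10uM D-luciferin and 10uM ATP, pH 7.5, pre-dosed with compound.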
HEK cytotox – HEK 293 cell cytotoxicity; HEK 293 viability, ATP luminescence (CellTiter-Glo), 48-72 h; Potency, µM (top dose mostly 115 µM), without a hit: at the highest dose activity change, negative = cytotoxicity, most hits filed as inhibitors; actives 6.6% (n = 94,000); AID 1345083; also: nearly all actives have a fitted effect of over 60% in size
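Viability of HEK 293 cells, plated at 250 cells/well, was judged by cellular ATP after compound treatment for 48 or 72 hr. Luminescence was imaged 10 min after CellTiter-Glo addition at room temperature.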
3T3 cytotox – cytotoxic compounds in NIH 3T3 cells; NIH 3T3 viability, CellTiter-Glo ATP luminescence, 48-72 h; Potency, µM (titrated, usually from 96.7 µM), inactives show at the top dose activity change, negative = cytotoxicity, most hits filed as inhibitors; actives 4.3% (n = 94,000); AID 1345082; also: nearly all actives have a fitted effect of over 55% in size
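Cytotoxicity is measured as loss of cellular ATP: NIH 3T3 cells (400/well) are exposed to compound for 48 or 72 hr at 37 °C, then CellTiter-Glo luminescence is imaged after 10 min at room temperature.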
GPT2 inh – blocks human glutamate pyruvate transaminase 2; Q8TD30; Recombinant GPT2, coupled pyruvate oxidase/HRP Amplex Red fluorescence; Potency, µM (highest dose often 57.7 µM), for the others: at the top dose activity change, negative = inhibition, hits mostly inhibitors; actives 0.25% (n = 100,000); AID 1671188; also: nearly all actives have a fitted effect of over 60% in size
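Fluorescence of coupled pyruvate oxidase/HRP/Amplex Red system (50uM Amplex, 30 min, dark) reports pyruvate formed by GPT2. Enzyme reaction: 10ng/uL GPT2, 2mM L-alanine, 250uM a-KG, 30 min room temperature, pH 7.5; 50uM AOA control.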
hNpr1 antagonist – blocks ANP-stimulated signaling of human Npr1 receptor. Potency, µM (series often up to 46.3 µM), for inactives: at the top dose activity change, negative = inhibition, actives largely listed as inhibitors. P16066. AID 1347048. actives 1.6% (n = 76,000). HEK293 hNpr1 GloSensor cGMP, ANP-stimulated luminescence; calls by dose curve; also: nearly all actives have a fitted effect of over 60% in size
Target sequence (P16066 whole entry, looked up): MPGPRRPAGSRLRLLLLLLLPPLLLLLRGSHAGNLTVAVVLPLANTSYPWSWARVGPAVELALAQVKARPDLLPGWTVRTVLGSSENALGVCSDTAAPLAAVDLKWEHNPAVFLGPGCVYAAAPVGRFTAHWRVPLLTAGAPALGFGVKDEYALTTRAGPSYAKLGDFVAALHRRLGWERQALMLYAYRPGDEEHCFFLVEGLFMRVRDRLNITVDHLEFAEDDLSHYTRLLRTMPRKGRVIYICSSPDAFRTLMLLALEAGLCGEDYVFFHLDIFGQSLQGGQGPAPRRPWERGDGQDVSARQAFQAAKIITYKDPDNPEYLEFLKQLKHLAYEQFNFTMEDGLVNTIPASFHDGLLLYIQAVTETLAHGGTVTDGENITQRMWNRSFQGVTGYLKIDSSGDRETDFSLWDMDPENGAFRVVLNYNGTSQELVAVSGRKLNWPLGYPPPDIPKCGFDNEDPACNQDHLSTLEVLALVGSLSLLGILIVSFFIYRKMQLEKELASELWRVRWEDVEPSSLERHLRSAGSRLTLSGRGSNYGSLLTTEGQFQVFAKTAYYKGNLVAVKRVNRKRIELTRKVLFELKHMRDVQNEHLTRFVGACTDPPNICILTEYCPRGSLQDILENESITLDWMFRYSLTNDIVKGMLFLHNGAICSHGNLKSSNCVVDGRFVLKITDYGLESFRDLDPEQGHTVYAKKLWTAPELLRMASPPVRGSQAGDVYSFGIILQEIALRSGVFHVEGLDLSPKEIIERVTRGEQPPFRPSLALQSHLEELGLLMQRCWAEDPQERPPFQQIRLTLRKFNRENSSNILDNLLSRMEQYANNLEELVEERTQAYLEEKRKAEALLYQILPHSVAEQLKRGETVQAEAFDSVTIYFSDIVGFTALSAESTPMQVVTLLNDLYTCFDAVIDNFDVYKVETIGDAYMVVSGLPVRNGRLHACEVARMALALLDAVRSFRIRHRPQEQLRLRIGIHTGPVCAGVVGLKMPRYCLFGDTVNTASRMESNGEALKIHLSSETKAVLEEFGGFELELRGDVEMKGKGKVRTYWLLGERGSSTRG
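HEK293 cells stably expressing human Npr1 and cGMP GloSensor pGS-40F, loaded 2 h with 2% GloSensor reagent, given compound 30 min at room temperature. Luminescence read before and 20 min after 0.1 nM hNppA.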
* hit, by the source's call; i = inactive; u = inconclusive; x = not tested or not shown; ! = repeats disagree; [ ] = remark or other dose. Unless noted, calls follow the shape of the dose curve; as a rule, active = well fitted curve in the direction sought with a large enough effect; inconclusive = small, poorly fitted or top-dose-only effect, or another doubt; inactive = no such curve, though single readings can be large; an effect the other way counts as inactive or inconclusive. % is scaled to controls: 0 for no effect and ±100 for the full control effect; potency is read from the fitted curve at half-maximal effect.

SMILES	FLuc inh	HEK cytotox	3T3 cytotox	GPT2 inh	hNpr1 antagonist
COc1ccc(C(=O)NC2CCN(c3cc(-c4ccc(OC)cc4)[nH]n3)CC2)cc1	i	u	u	-18%	-19%
O=C1CC2(CCN(Cc3ccc(C(F)(F)F)cc3)CC2)Oc2ccccc2N1	i	45µM*	u	i	-27%
CC(Cn1ccc2ccccc21)NC1CCN(c2ccc(C(=O)N(C)C)cc2)CC1 (stereo not given)	i	-20%	-5%	i	0%
COc1ccc(-c2cc(-c3cccc(OC)c3OC)cn3cncc23)cc1	u	89µM*	u	-1%[88.5 µM]	0%[70.6 µM]
Cc1cc(Cl)ccc1S(=O)(=O)N1CC(c2nc(-c3ccncc3)no2)C1	i	u	u	i	13µM*
C=CCN(C)C(=O)[C@@H]1Cc2c[nH]c3cccc(c23)[C@H](CC(C)C)N1	i	u	u	-16%[88.5 µM]	-11%[70.6 µM]
COC(=O)[C@@H]1Cc2nc[nH]c2CN1C(C)C	i	u	71µM*	3%[88.5 µM]	2%[70.6 µM]
Oc1ccc(C=Cc2cc(O)cc(O)c2)cc1	x	x	x	-27%	x
CN(Cc1ccc(F)cc1)Cc1cccc(C(F)(F)F)c1	x	0%[172 µM]	-10%[138 µM]	i	x
COC(=O)NC1CCN(c2nccc(Nc3ccc(OC)cc3)n2)CC1	x	u	-33%	i	x
Cn1ccc2c(C(=O)NCc3cccnc3)nc(-c3ccccc3C#N)cc21	i	-18%[172 µM]	25µM*	-5%[88.5 µM]	-6%[70.6 µM]
COc1cccc(CN2CCC3(CC2)NCCc2c3[nH]c3ccc(OC)cc23)c1	i	u	u	i	0%
O=C(c1ccc(C(F)(F)F)cc1)N1CCC2(CC1)COc1ccccc1NC2=O	i	79µM*	u	-9%	-5%
Fc1ccccc1-c1cnc2n[nH]c(-c3ccccc3)c2n1	i	112µM*	89µM*	4%[88.5 µM]	-19%[70.6 µM]
COc1cccc(-c2ccccc2NC(=O)C2CCN(Cc3ccccc3F)CC2)c1	i	u	45µM*	-19%	u
O=C(c1ccc(F)cc1)N1CCC2(CCc3nn(Cc4ccccc4)c(=O)n3CC2)CC1	x	u	u	i	x
COc1ccc(CNC(=O)c2ccc(-c3ccc(N4CCSCC4)nc3)cc2)cc1OC	u	u	u	i	10µM*
CC(=O)N1CCC(Cc2ccc(CN(C(=O)c3cccs3)C3CC3)cc2)CC1	x	u	u	i	x
O=C(Cc1ccc(Cl)cc1)N1CCC(N2CC3CC(C2)[C@H]2CCCC(=O)N2C3)CC1 (stereo not given in full)	i	-17%	-7%	i	4%
C=CCO[C@@H]1CCN2C(=O)c3cc(-c4ccc(F)cc4F)ccc3NC(=O)[C@H]12	i	112µM*	-13%[174 µM]	1%[88.5 µM]	-1%[70.6 µM]
O=C(Cc1ccccc1)Nc1ccnn1C1CCN(Cc2ccc3cccc(F)c3n2)CC1	i	-25%	-29%	i	-11%
Cc1noc(C)c1[S+](=O)([O-])N1CCCC2(COc3ccccc3C(=O)N2)C1 (stereo not given)	i	22µM*	35µM*	i	u
O=C(C1CCN(Cc2ccccc2-c2ccccc2F)CC1)N1CCOCC1	x	-23%	-22%	5%	x
Cc1ccc2nc(CO[C@H]3CN(Cc4cn(C)c5ccccc45)C[C@H]3F)[nH]c2c1	i	89µM*	79µM*	1%[88.5 µM]	u
COc1ccccc1-c1cc(C(=O)NCCc2ccccc2F)nn2cnnc12	x	u	u	-6%	x
SMILES	FLuc inh	HEK cytotox	3T3 cytotox	GPT2 inh	hNpr1 antagonist
NC(=O)N/N=C/c1ccc([N+](=O)[O-])o1	x	x	x	32µM*!	x
CCn1ccc(C(=O)NC2CCCN(c3cc(-c4ccc(Cl)cc4)[nH]n3)C2)n1 (stereo not given)	35µM*	u	u	0%	-15%
O=C(c1cc(Cl)ccc1F)N1CCC[C@H]1c1nc(-c2ccc(F)cc2)no1	i	79µM*	u	-12%	-13%
CCOc1ccc(NC(=O)c2ccc3c(c2)N(C)C2CCCCN2C3=O)cc1 (stereo not given)	u	u	u	2%	-1%
COc1cccc(-c2ccc(CN)cc2)c1	x	-29%[172 µM]	u	-4%[88.5 µM]	x
Cc1ccc(Nc2ccnc(N3CCCC(C(=O)NCC4CCCCCC4)C3)n2)cc1 (stereo not given)	x	28µM*	u	-1%	x
COCCC(=O)NC[C@@H]1C=C(C)[C@H](CC(=O)N(C)Cc2cccnc2)C[C@H]1C(C)C	56µM*	-15%[172 µM]	0%[174 µM]	-3%[88.5 µM]	-4%[70.6 µM]
Cc1cc(=O)n(CC(=O)Nc2ccc(F)cc2)c(N2CCc3ccccc3C2)n1	i	40µM*	40µM*	i	-23%
COc1ccc(Cc2nc3nccc(-c4ccc(OC)c(OC)c4)n3n2)cc1	i	u	14µM*	i	1%
CCc1cccc(NC(=O)Cn2c(N3CCc4ccccc4C3)nc(C)cc2=O)c1	i	u	28µM*	i	u
O=C(c1nnc(COc2cc(F)cc(F)c2)n1-c1ccccc1)N1CCC[C@@H]1c1nc2ccccc2[nH]1	i	u	32µM*	0%	0%
COc1ccc(Cl)cc1-c1ccc2c(c1)C(=O)N1CC[C@H](N)C[C@H]1C(=O)N2	i	25µM*	32µM*	0%[88.5 µM]	-16%[70.6 µM]
O=C(CC1CCCCC1)N1CC(n2cc(COCC3CC3)nn2)C1	x	-2%	-11%	-8%	x
COc1ccc(CN2CCCC3(C2)C(=NC2CCCCC2)NC(=O)N3c2cccc(OC)c2)cc1 (stereo not given)	x	u	u	-6%	x
COCCNC(=O)CCc1ccc2c(c1)CN(C(=O)NC(C)C)CCO2	i	-21%	-8%	i	-1%
CC(C)S(=O)(=O)c1ncc(CN(C)Cc2cnn(C)c2)n1CCc1ccccc1	i	-6%	-19%	-2%	-7%
COc1ccc(NC(=O)c2ccc3c(c2)NC(C)(COCC2CC2)CO3)cn1 (stereo not given)	u	u	u	-7%[88.5 µM]	-20%[70.6 µM]
CC(C)Oc1cccc2c1c(NC(=O)C1CCN(C)C1)nn2Cc1ccccc1 (stereo not given)	i	u	u	0%	-2%
CC(C)(C)c1ccc(NC(=O)O[C@@H]2CO[C@H]3[C@@H]2OC[C@@H]3Nc2nccc(-c3ccc(-c4ccccc4)cc3)n2)cc1	i	28µM*	40µM*	1%	0%
O=C(c1ccc(F)cc1)N1CC(c2noc(-c3ccccc3)n2)C1	i	-12%	-15%	5%	0%
